Source: PubChem BioAssay
CF NFkB block: blocks PAF-induced NF-kB reporter in cystic fibrosis cells | KKLEB NF-kB-GFP reporter, GFP fluorescence overnight | inhibition, % at 5 µM | 0.86% of 360,000 active | AID 588850;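 active = at least 50% inhibition at 5 µM, scaled per plate between neutral and stimulator controls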;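 also: PAF is a Pseudomonas aeruginosa culture filtrate used as stimulus; plate controls were PAF-stimulated DMSO wells for no effect and unstimulated DMSO wells for full effect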
MITF TRPM1 inh: reduces MITF-dependent TRPM1 promoter luciferase signal. inhibition, % at 12.5 µM. AID 488899. 0.83% of 330,000 active. SK-MEL-5 TRPM1 promoter luciferase, 24 h;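 active = mean inhibition across replicates of 60% or more, whatever share of single replicates reaches that level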
Shn3 3UTR inh: Schnurri-3 reporter inhibition in Clone20 osteoblasts; inhibition, % at 12.5 µM; 0.52% of 360,000 active; Clone20 osteoblast Shn3 3'UTR firefly luciferase, 24 h;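 active = mean inhibition of at least 75% with every replicate also reaching 75%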;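 also: 0% = median of neutral control wells and 100% = pilot-screen positive control compound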
Peg3 prom inh: reduces Peg3 promoter-driven luciferase expression in HeLa; HeLa PEG-Prom luciferase reporter, luminescence, overnight; inhibition, % at 20 µM; 1.7% of 360,000 active;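 active = inhibition of at least 50% at 20 µM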
HIF-2a inh: inhibitors of HIF-2a | 786-0 RCC cells HIF-2a reporter, luciferase luminescence, overnight | inhibition, % at 18.8 µM | 0.72% of 360,000 active;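 active = inhibition of the luminescence signal of 40% or more relative to plate controls, in a single-dose primary screen at 18.75 µM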
KKLEB tox: counter-screen for CF NF-kB inhibitors: cytotoxicity; KKLEB CF airway cells viability, ATPlite luminescence, overnight; active compounds read low; cells stimulated with P. aeruginosa culture filtrate; activity change (cytotoxicity), % at 5 µM; 0.36% of 360,000 active;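 active = corrected activity change at or below -50% at 5 µM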
* marks the source's active call; other numbers are inactive results; ? = inconclusive; · = no result shown. Compounds with a hit are over-represented: about 2.8% of the library has one in this group of screens.

SMILES | CF NFkB block | MITF TRPM1 inh | Shn3 3UTR inh | Peg3 prom inh | HIF-2a inh | KKLEB tox
CN1CCC2(CC1)Nc1nc(SCc3ccc(Cl)cc3)nn1C1=C2CN(C)CC1 | 15.8 | 54.9 | -3.1 | 52.0* | 26.2 | -0.2
CN1CCN(NC(=O)c2c(-c3ccccc3)sc3ccccc23)CC1 | 13.7 | -0.7 | -15.1 | -10.2 | -8.2 | 2.0
COc1cc(OC)c2c(-c3cccc(-c4ccc(O)cc4)c3)cc(=O)oc2c1 | 13.4 | 36.5 | 6.3 | -1.6 | 4.7 | -1.8
Cc1cc(C)cc(N(C(=O)c2nsc(Cl)c2Cl)C(C(=O)NC2CCCC2)c2ccc(O)cc2)c1 (configuration not stated) | 12.7 | 16.9 | 10.5 | 59.5* | 8.2 | -5.2
CC1=C(/C=C/C(C)=C/C=C/C(C)=C/C(=O)O)C(C)(C)CCC1 | 72.9* | -34.9 | 17.6 | 12.3 | 14.4 | -8.1
CCOC(=O)C1=C(c2ccccc2)NC(N)=NC1c1ccc(OCc2ccc(Cl)cc2)c(OC)c1 (configuration not stated) | 2.7 | 35.5 | 0.2 | 109.8* | 4.0 | 3.0
N=C(N)c1ccc(N=Nc2c(O)ccc3c2[nH]c2ccccc23)cc1 | 0.1 | 27.2 | 14.0 | 98.0* | -10.8 | 6.0
CC1CCCN(C(=O)CNC(=O)c2ccco2)C1 (configuration not stated) | -2.9 | 1.3 | -2.3 | -57.6 | -66.3 | -1.6
COc1ccccc1N(C)S(=O)(=O)c1ccc(C(=O)NCC2CCCCC2)cc1 | 2.0 | 4.1 | 4.5 | 14.2 | 15.0 | 3.6
O=C(/C=C/c1ccccc1)c1ccccc1 | -7.4 | -22.1 | -54.0 | -24.2 | -62.3 | -3.7
CCn1cnc2c(Nc3cc(F)cc(F)c3)nc(C#N)nc21 | 14.3 | -75.3 | -2.5 | -145.1 | -197.2 | -18.4
CC(C(=O)O)N1C(=O)C2C3CC(C2C1=O)C1C(c2ccccc2)c2sc(=O)[nH]c2SC31 (configuration not stated) | -3.0 | 0.5 | -5.3 | -0.9 | 9.7 | 0.5
O=C1c2ccccc2[C@@H]2C[C@H](NC34CC5CC(CC(C5)C3)C4)[C@@H](O)CCN12 | -8.6 | -4.4 | 4.9 | 0.0 | 0.6 | 14.0
CC(C)C(Cl)=NOC(=O)Nc1ccc(F)cc1 | 32.5 | 8.1 | 99.0* | 55.0* | 17.7 | 5.7
NC(=O)CC(NC(=O)c1ccc(Br)cc1)c1ccc(N2CCC(Cc3ccccc3)CC2)c([N+](=O)[O-])c1 (configuration not stated) | -20.8 | 4.5 | 62.3 | -4.9 | 9.2 | -2.3
CN1CCN(CC(=O)Nc2nc3c(s2)CCCC3)CC1 | -3.0 | 5.8 | 8.7 | -3.3 | -8.0 | 0.9
Cc1ccc(C(=O)N/N=C/c2c(O)ccc3ccccc23)cn1 | 12.3 | 59.9 | 93.7* | 45.1 | -34.1 | 1.6
CCOC(=O)c1ccc(N=c2sc(C(=O)OC)cc(=O)n2-c2ccc(C(=O)OCC)cc2)cc1 | 16.6 | 30.4 | 1.9 | 98.9* | 38.9 | -19.4
CCCCCCCCCCOC(=O)Cn1c(COc2ccccc2C)[n+](C)c2ccccc21 | 59.9* | 4.7 | ? | 106.7* | 1.9 | -42.4
O=C(O)c1ccccc1N=Cc1c(O)n(-c2nccs2)c(=O)c2ccccc12 | -20.8 | 20.1 | 1.1 | 5.3 | 8.4 | 11.0
CCOC(=O)C1=C(C(=O)OCC)N(CC2CCCCC2)CCC1=O | 2.6 | -3.9 | 5.0 | -4.8 | 6.9 | -4.6
CCOC(=O)C1(CCOC)CCN(C(C)CCc2ccc(OC)cc2)CC1 (configuration not stated) | -0.8 | 1.1 | 14.6 | -5.7 | 9.6 | 6.7
COc1ccc(NC(C)C(=O)N/N=C/c2c(O)ccc3ccccc23)cc1 (configuration not stated) | -13.2 | 44.4 | 48.2 | 57.4* | 15.8 | -8.7
Cc1ccc(NC(=O)c2ncn(CCCN[C@H](C)c3cccc4ccccc34)n2)cc1C | 13.7 | 59.7 | -4.8 | 84.6* | -29.0 | 4.1
COCCN1Cc2cccc(C(=O)Nc3ccc4c(c3)OCCO4)c2C1=O | -51.2 | -2.5 | 86.9* | -3.9 | 13.3 | 3.9
SMILES | CF NFkB block | MITF TRPM1 inh | Shn3 3UTR inh | Peg3 prom inh | HIF-2a inh | KKLEB tox
CCC1Nc2ncnc(N3CCCCC3)c2N(Cc2ccccc2)C1=O (configuration not stated) | 3.9 | 0.0 | -49.5 | 20.1 | 16.2 | 5.2
COc1ccc(CCNc2ccc(S(N)(=O)=O)cn2)cc1 | -11.4 | -2.8 | 0.8 | -21.9 | -5.4 | -5.0
CC(C)CCNC(=O)C(c1ccc(O)cc1)N(Cc1cccs1)C(=O)C1COc2ccccc2O1 (configuration not stated) | 5.2 | -4.8 | -1.2 | 51.2* | -7.7 | -3.3
CC(C)n1c(O)c(/C=C2\C=NN=C2c2ccccc2)sc1=S | 58.4* | -8.0 | 12.0 | 10.6 | 5.5 | 8.3
O=C1C=C(O)CC(c2ccc(Cl)c(Cl)c2)C1 (configuration not stated) | -9.7 | -2.3 | -2.6 | 6.4 | 7.7 | 5.3
Nc1cccc(-c2c[nH]c3ncc(-c4cccnc4)cc23)c1 | 79.9* | 16.1 | 26.9 | 4.6 | -8.1 | -5.9
COc1ccc(C2=CC(=O)C[C@H](c3ccc(F)cc3)C2)cc1OC | 24.5 | 8.1 | 28.2 | 17.2 | 1.6 | -35.2
CCCS(=O)(=O)c1ncc(Cl)c(C(=O)Nc2ccc(S(=O)(=O)Nc3ncccn3)cc2)n1 | 20.0 | 5.4 | 0.9 | 13.8 | -4.8 | -1.8
COC(=O)c1nn(-c2ccc3c(c2)OCO3)cc1O | -9.7 | -49.6 | -11.1 | -125.6 | -221.8 | 1.0
CC(C)[C@H](NC(=O)c1ccccc1)C(=O)Nc1ccc2c(c1)OCO2 | 7.8 | -12.7 | -27.5 | -33.1 | -36.9 | -0.9
O=C(Oc1c(Cl)cc(Cl)c2cccnc12)c1cccc([N+](=O)[O-])c1 | 13.2 | 12.4 | -6.8 | 53.8* | 14.9 | 13.2
CSC(=S)NN=C(C)c1cccc(C)n1 | 76.0* | 74.2* | 92.7* | 35.0 | -14.7 | -9.6
CN1CCN(CC(O)COc2ccc(C34CC5CC(CC(C5)C3)C4)cc2)CC1 (configuration not stated) | 25.4 | 14.4 | -21.4 | 105.2* | -19.8 | -33.7
